# In PubChem BioAssay AID1159580 (chemical genetic matrix, 2015):
# Where “and” joins values, the source holds several entries; their conditions need not be identical. Equal values may be shown once. In all, about 5,500 compounds went through this assay and about 2,000 (36%) were called active. About 18% were inconclusive and are not listed. No stated cut-off is given here; in the data, active means normalized growth mostly below about 0.91 (no sharp cut-off); inconclusive means no clear call, values can overlap the other calls; inactive means mostly above about 0.92. Some of the results follow.
# Experiment: chemical genetic growth profiling, strain panel (AID 1159580);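 further: tested at 20 µM; growth read once vehicle control cultures reached saturation at 30 °C; 1 = growth at the plate median or of vehicle wells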
# Settings: S. cerevisiae deletion strains, growth OD
structure (smiles),measurement,setting,value
CC(=O)Nc1nnc(S(N)(=O)=O)s1,normalized growth,"locus YAL013W, strain DEP1, stronger effect = lower value",0.987 (inactive)
same,normalized growth,"locus YAL021C, strain ccr4, stronger effect = lower value",1 (inactive)
same,normalized growth,"locus YAL026C, strain drs2, stronger effect = lower value",1 (inactive)
same,normalized growth,"locus YAL030W, strain snc1, stronger effect = lower value",1.02 (inactive)
same,normalized growth,"locus YAL040C, strain CLN3, stronger effect = lower value",0.992 (inactive)
same,normalized growth,"locus YBL061C, strain skt5, stronger effect = lower value",1.01 (inactive)
same,normalized growth,"locus YBR009C, strain hhf1, stronger effect = lower value",0.991 (inactive)
same,normalized growth,"locus YBR021W, strain FUR4, stronger effect = lower value",0.944 (inactive)
same,normalized growth,"locus YBR023C, strain chs3, stronger effect = lower value",1.01 (inactive)
same,normalized growth,"locus YBR171W, strain sec66, stronger effect = lower value",1.02 (inactive)
same,normalized growth,"locus YBR229C, strain ROT2, stronger effect = lower value",0.95 (inactive)
same,normalized growth,"locus YBR231C, strain swc5, stronger effect = lower value",1.01 (inactive)
same,normalized growth,"locus YBR279W, strain paf1, stronger effect = lower value",1.01 (inactive)
same,normalized growth,"locus YCL011C, strain gbp2, stronger effect = lower value",1.02 (inactive)
same,normalized growth,"locus YCL016C, strain dcc1, stronger effect = lower value",1 (inactive)
same,normalized growth,"locus YCL029C, strain bik1, stronger effect = lower value",0.987 (inactive)
same,normalized growth,"locus YCL061C, strain MRC1 (second series), stronger effect = lower value",0.999 (inactive)
same,normalized growth,"locus YCL069W, strain vba3, stronger effect = lower value",1.02 (inactive)
same,normalized growth,"locus YCR088W, strain abp1, stronger effect = lower value",1.01 (inactive)
same,normalized growth,"locus YDL005C, strain med2, stronger effect = lower value",0.997 (inactive)
same,normalized growth,"locus YDL035C, strain GPR1, stronger effect = lower value",0.538 (active)
same,normalized growth,"locus YDL040C, strain nat1, stronger effect = lower value",1.01 (inactive)
same,normalized growth,"locus YDL074C, strain BRE1, stronger effect = lower value",0.709 (active)
same,normalized growth,"locus YDL101C, strain DUN1, stronger effect = lower value",0.878 (active)
same,normalized growth,"locus YDL134C, strain PPH21, stronger effect = lower value",0.621 (active)
same,normalized growth,"locus YDL185W, strain tfp1, stronger effect = lower value",0.998 (inactive)
same,normalized growth,"locus YDL192W, strain arf1, stronger effect = lower value",0.915 (active)
same,normalized growth,"locus YDR001C, strain nth1, stronger effect = lower value",1.01 (inactive)
same,normalized growth,"locus YDR069C, strain doa4, stronger effect = lower value",1.01 (inactive)
same,normalized growth,"locus YDR101C, strain arx1, stronger effect = lower value",0.998 (inactive)
same,normalized growth,"locus YDR137W, strain rgp1, stronger effect = lower value",1 (inactive)
same,normalized growth,"locus YDR159W, strain sac3, stronger effect = lower value",0.99 (inactive)
same,normalized growth,"locus YDR162C, strain NBP2, stronger effect = lower value",0.126 (active)
same,normalized growth,"locus YDR195W, strain ref2",1.01 (inactive)
same,normalized growth,"locus YDR297W, strain sur2, stronger effect = lower value",1.01 (inactive)
same,normalized growth,"locus YDR318W, strain mcm21, stronger effect = lower value",0.917 (active)
same,normalized growth,"locus YDR334W, strain swr1, stronger effect = lower value",1.01 (inactive)
same,normalized growth,"locus YDR335W, strain msn5, stronger effect = lower value",1 (inactive)
same,normalized growth,"locus YDR388W, stronger effect = lower value",0.959 (inactive)
same,normalized growth,"locus YDR392W, strain spt3, stronger effect = lower value",1 (inactive)
same,normalized growth,"locus YDR502C, strain sam2, stronger effect = lower value",0.943 (inactive)
same,normalized growth,"locus YEL003W, strain gim4, stronger effect = lower value",1.01 (inactive)
same,normalized growth,"locus YEL037C, strain rad23, stronger effect = lower value",1.02 (inactive)
same,normalized growth,"locus YEL061C, strain CIN8 (second series), stronger effect = lower value",1.02 (inactive)
same,normalized growth,"locus YEL061C, strain CIN8, stronger effect = lower value",0.728 (active)
same,normalized growth,"locus YER002W, strain NOP16, stronger effect = lower value",1.03 (inactive)
same,normalized growth,"locus YER015W, strain faa2, stronger effect = lower value",0.997 (inactive)
same,normalized growth,"locus YER016W, strain bim1, stronger effect = lower value",0.99 (inactive)
same,normalized growth,"locus YER110C, stronger effect = lower value",1.01 (inactive)
same,normalized growth,"locus YER111C, strain swi4, stronger effect = lower value",1.01 (inactive)
same,normalized growth,"locus YER155C, strain BEM2 (second series), stronger effect = lower value",1.03 (inactive)
same,normalized growth,"locus YER155C, strain BEM2, stronger effect = lower value",1.01 (inactive)
same,normalized growth,"locus YER167W, strain BCK2, stronger effect = lower value",0.748 (active)
same,normalized growth,"locus YFR010W, strain ubp6, stronger effect = lower value",1.03 (inactive)
same,normalized growth,"locus YGL078C, strain dbp3, stronger effect = lower value",1 (inactive)
same,normalized growth,"locus YGL086W, strain mad1, stronger effect = lower value",0.864 (active)
same,normalized growth,"locus YGL167C, strain pmr1, stronger effect = lower value",1.01 (inactive)
same,normalized growth,"locus YGL173C, strain kem1, stronger effect = lower value",1.02 (inactive)
same,normalized growth,"locus YGL227W, strain vid30, stronger effect = lower value",1.01 (inactive)
same,normalized growth,"locus YGL240W, strain doc1, stronger effect = lower value",1.01 (inactive)
same,normalized growth,"locus YGL248W, strain PDE1, stronger effect = lower value",0.585 (active)
same,normalized growth,"locus YGL253W, strain hxk2, stronger effect = lower value",1.01 (inactive)
same,normalized growth,"locus YGR078C, strain PAC10, stronger effect = lower value",0.477 (active)
same,normalized growth,"locus YGR135W, strain pre9, stronger effect = lower value",0.81 (active)
same,normalized growth,"locus YGR252W, strain gcn5, stronger effect = lower value",0.824 (inactive)
same,normalized growth,"locus YHR013C, strain ard1, stronger effect = lower value",1.02 (inactive)
same,normalized growth,"locus YHR027C, strain rpn1, stronger effect = lower value",0.999 (inactive)
same,normalized growth,"locus YHR030C, strain SLT2, stronger effect = lower value",0.707 (active) and 1 (inactive)
same,normalized growth,"locus YHR079C, strain IRE1 (second series), stronger effect = lower value",0.996 (inactive)
same,normalized growth,"locus YHR079C, strain IRE1, stronger effect = lower value",0.969 (inactive)
same,normalized growth,"locus YHR094C, strain hxt1, stronger effect = lower value",0.985 (inactive)
same,normalized growth,"locus YHR129C, strain ARP1, stronger effect = lower value",0.728 (active)
same,normalized growth,"locus YHR142W, strain chs7, stronger effect = lower value",1.01 (inactive)
same,normalized growth,"locus YHR200W, strain rpn10, stronger effect = lower value",0.985 (inactive)
same,normalized growth,"locus YIL066C, strain RNR3, stronger effect = lower value",0.24 (active)
same,normalized growth,"locus YIL073C, strain SPO22, stronger effect = lower value",0.202 (active)
same,normalized growth,"locus YIL125W, strain kgd1, stronger effect = lower value",1.01 (inactive)
same,normalized growth,"locus YIR030C, strain dcg1, stronger effect = lower value",1.01 (inactive)
same,normalized growth,"locus YJL092W, strain hpr5, stronger effect = lower value",1.02 (inactive)
same,normalized growth,"locus YJL095W, strain BCK1 (second series), stronger effect = lower value",1.01 (inactive)
same,normalized growth,"locus YJL095W, strain BCK1, stronger effect = lower value",0.773 (active) and 0.995 (inactive)
same,normalized growth,"locus YJL115W, strain asf1, stronger effect = lower value",1.02 (inactive)
same,normalized growth,"locus YJL129C, strain trk1, stronger effect = lower value",1.02 (inactive)
same,normalized growth,"locus YJL134W, strain LCB3, stronger effect = lower value",0.938 (inactive)
same,normalized growth,"locus YJL154C, strain vps35, stronger effect = lower value",1.02 (inactive)
same,normalized growth,"locus YJL164C, strain tpk1, stronger effect = lower value",1 (inactive)
same,normalized growth,"locus YJL166W, strain qcr8, stronger effect = lower value",1.01 (inactive)
same,normalized growth,"locus YJL168C, strain set2, stronger effect = lower value",0.979 (inactive)
same,normalized growth,"locus YJL187C, strain SWE1 (second series), stronger effect = lower value",0.793 (active)
same,normalized growth,"locus YJR043C, strain POL32, stronger effect = lower value",0.398 (active)
same,normalized growth,"locus YJR066W, strain TOR1, stronger effect = lower value",0.97 (inactive)
same,normalized growth,"locus YJR075W, strain HOC1, stronger effect = lower value",1.01 (inactive)
